# Compounds without any hit were thinned out: in the full panel of roughly 79,000, 15% have a hit. Unmarked numbers belong to inactive results. Active and inactive are the calls of the source. No stated cut-off is given here; in the data, active means growth inhibition above about 70%; inactive means the rest.
# Legend:
# [1] = NCI Yeast Anticancer Drug Screen. Data for the rad50 strain (AID 155);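 further: 0% = growth of vehicle-only cultures of the same strain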; conditions: S. cerevisiae rad50 strain growth inhibition, hits give high values
# How it was run: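 DNA repair mutant yeast, compound exposure, growth read-out; inhibition is taken relative to vehicle.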
# [2] = NCI Yeast Anticancer Drug Screen. Data for the mec2-1 strain (AID 157); conditions: S. cerevisiae mec2-1 strain, hits give high values
# How it was run: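 Each compound was tested on mec2-1 yeast, a strain altered in DNA damage repair or cell cycle control. Growth inhibition is reported relative to vehicle.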
# [3] = NCI Yeast Anticancer Drug Screen. Data for the sgs1 mgt1 strain (AID 161);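 further: 0% = growth of cultures given vehicle only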; conditions: S. cerevisiae sgs1 mgt1 strain, hits give high values
# How it was run: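 Mutant yeast exposed to compound; growth scored against vehicle-only wells.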
# [4] = NCI Yeast Anticancer Drug Screen. Data for the cln2 rad14 strain (AID 165);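 further: 0% = growth equal to vehicle treated cultures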; conditions: S. cerevisiae cln2 rad14 strain, hits give high values
# How it was run: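 Test compounds were added to cln2 rad14 yeast cultures; inhibition of growth was then determined by comparison with vehicle treatment.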
# [5] = NCI Yeast Anticancer Drug Screen. Data for the bub3 strain (AID 167); conditions: S. cerevisiae bub3 mutant strain, hits give high values
# How it was run: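 In this screen, a yeast mutant lacking normal mitotic checkpoint function is challenged with compound. Relative growth versus vehicle gives the inhibition value.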
# [6] = NCI Yeast Anticancer Drug Screen. Data for the mlh1 rad18 strain (AID 175); conditions: S. cerevisiae mlh1 rad18 strain growth inhibition, hits give high values
# How it was run: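 Inhibition values reflect reduced growth of mutant yeast versus vehicle-treated controls following compound exposure; the mutations affect DNA damage repair.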
# [7] = at 5.0 µM (retest, dose inferred, filed as 0.5)
# [8] = at 50.0 µM (retest, dose inferred, filed as 5.0)
Structure (SMILES),"growth inhibition [1, 7]","growth inhibition [1, 8]",growth inhibition ([1]; at 50.0 µM),"growth inhibition [2, 7]","growth inhibition [2, 8]",growth inhibition ([2]; at 50.0 µM),"growth inhibition [3, 7]","growth inhibition [3, 8]",growth inhibition ([3]; at 50.0 µM),"growth inhibition [4, 7]","growth inhibition [4, 8]",growth inhibition ([4]; at 50.0 µM),"growth inhibition [5, 7]","growth inhibition [5, 8]",growth inhibition ([5]; at 50.0 µM),"growth inhibition [6, 7]","growth inhibition [6, 8]",growth inhibition ([6]; at 50.0 µM)
O=c1cccccc1[O-].O=c1cccccc1[O-].O=c1cccccc1[O-].[La+3],87% (active),87% (active),90.8% (active),52%,52%,91.8% (active),92% (active),92% (active),87.5% (active),59%,59%,89.8% (active),26%,26%,90.7% (active),74% (active),74% (active),88.6% (active)
Cc1cc2c(cc1C)[n+]([O-])c(-c1c(Cl)cccc1Cl)c(N)[n+]2[O-],13%,88% (active),82.5% (active),27%,98% (active),45.2%,40%,100% (active),79.4% (active),18%,77% (active),69%,56%,99% (active),93.5% (active),45%,98% (active),93.7% (active)
c1ccc2nc(C[n+]3cccc4ccccc43)ccc2c1,86% (active),99% (active),97.5% (active),73% (active),99% (active),97.8% (active),70% (active),97% (active),58.4%,72% (active),99% (active),80% (active),64%,98% (active),97.9% (active),73% (active),98% (active),97.1% (active)
O=C(c1ccccc1)N(C(=S)N(C(=O)c1ccccc1)c1ccccc1)c1ccccc1,-3%,12%,99% (active),-1%,-2%,99.7% (active),1%,-4%,99.2% (active),3%,-7%,98.8% (active),0%,-3%,99% (active),-1%,-3%,99.1% (active)
O=[N+]([O-])c1ccc2c(c1)/C(=N/O)c1ccccc1-2,21%,49%,88.3% (active),0%,7%,28.4%,4%,20%,70%,-10%,4%,46.2%,8%,29%,18.8%,19%,38%,81% (active)
O=C(Oc1c(Cl)c(Cl)c(Cl)c(Cl)c1Cl)c1ccc(Cl)cc1,25%,99% (active),99.6% (active),19%,99% (active),99.7% (active),24%,99% (active),99% (active),13%,99% (active),99.7% (active),15%,99% (active),99.7% (active),30%,99% (active),99.2% (active)
Cc1ccc(N2CC3CC4(C)C=CC3(C2)O4)cc1 (centres undefined),6%,8%,76% (active),-9%,1%,49.7%,10%,22%,79.8% (active),-22%,10%,-6.65%,13%,-3%,89.5% (active),30%,-1%,50.8%
COC(=O)n1c(C[P+](c2ccccc2)(c2ccccc2)c2ccccc2)cc2ccccc21,89% (active),100% (active),99.2% (active),90% (active),100% (active),99.6% (active),79% (active),99% (active),99.5% (active),91% (active),99% (active),98.1% (active),95% (active),100% (active),99.4% (active),90% (active),99% (active),99% (active)
C/C(=N\NC(=S)N(C)C)c1cccc(C)n1,76% (active),98% (active),99.2% (active),84% (active),99% (active),99.3% (active),84% (active),99% (active),99.2% (active),89% (active),99% (active),99% (active),70% (active),98% (active),99.3% (active),95% (active),98% (active),99.3% (active)
CN1CC(CN2CCCCC2)C(O)C(c2ccccc2)C1 (centres undefined),-3%,-1%,10.2%,-5%,-1%,-4.5%,-3%,6%,9.3%,-5%,-3%,34.4%,-4%,-8%,2.65%,-3%,-2%,56.5%
CCC12C=CCN3CCC4(c5cc(C(c6ccccn6)c6cc7ccccc7n6C)c(OC)cc5N(C)C4C(O)(C(=O)OC)C1OC(C)=O)C32 (centres undefined),4%,0%,68.3%,46%,0%,81.5% (active),-1%,2%,49.6%,-2%,-5%,83.3% (active),-2%,-3%,65%,3%,11%,94.7% (active)
CCCCCCCOc1ccc(C=O)cc1OC,0%,41%,7.3%,-1%,35%,44%,3%,45%,38.6%,-2%,26%,36.9%,-1%,38%,50%,1%,46%,33.8%
O=C(Cc1nc2ccccc2s1)Nc1ccc2ccccc2c1,-8%,99% (active),98% (active),18%,99% (active),98.5% (active),31%,99% (active),97.8% (active),-1%,99% (active),95.3% (active),12%,99% (active),97.8% (active),13%,99% (active),97.8% (active)
